# According to PubChem BioAssay AID1159580 (chemical genetic matrix, 2015):
# Hit rate of the full screen: of about 5,500 compounds, about 2,000 (36%) were called active. Another 18% or so got no clear call; they are omitted. Some of the results follow. A number with no mark means an inactive call. No stated cut-off is given here; in the data, active means normalized growth mostly below about 0.91 (no sharp cut-off); inconclusive means no clear call, values can overlap the other calls; inactive means mostly above about 0.92.
# Experiment: chemical genetic growth profiling, strain panel (AID 1159580);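 further: tested at 20 µM; growth read once vehicle control cultures reached saturation at 30 °C; 1 = growth at the plate median or of vehicle wells; lower values mean less growth of the strain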
# Conditions: S. cerevisiae deletion strains, growth OD
# [1] = locus YAL013W, strain DEP1, hits give low values
# [2] = locus YBR229C, strain ROT2, hits give low values
# [3] = locus YCL061C, strain MRC1, hits give low values
# [4] = locus YDL101C, strain DUN1, hits give low values
# [5] = locus YDR150W, strain NUM1, hits give low values
# [6] = locus YEL061C, strain CIN8, hits give low values
# [7] = locus YGR078C, strain PAC10, hits give low values
# [8] = locus YHR030C, strain SLT2, hits give low values
# [9] = locus YHR087W, strain rtc3, hits give low values
# [10] = locus YJL187C, strain SWE1, hits give low values
# [11] = locus YJR043C, strain POL32, hits give low values
# [12] = locus YJR075W, strain HOC1, hits give low values
# [13] = locus YLR039C, strain RIC1, hits give low values
# [14] = locus YLR058C, strain SHM2 (second series), hits give low values
# [15] = locus YLR085C, strain ARP6, hits give low values
# [16] = locus YLR262C, strain YPT6, hits give low values
# [17] = locus YML094W, strain GIM5, hits give low values
# [18] = locus YMR219W, strain ESC1, hits give low values
# [19] = locus YMR263W, strain SAP30, hits give low values
# [20] = locus YMR307W, strain GAS1, hits give low values
# [21] = locus YNL153C, strain GIM3, hits give low values
# [22] = locus YNL298W, strain CLA4 (second series), hits give low values
# [23] = locus YNL322C, strain KRE1, hits give low values
# [24] = locus YNR030W, strain Alg12, hits give low values
# [25] = locus YPL055C, strain LGE1, hits give low values
# [26] = locus YPL241C, strain CIN2, hits give low values
# [27] = locus YPR135W, strain CTF4, hits give low values
smiles,measurement,setting,value
Cc1ccc2cc(C)c(C)cc2c1,normalized growth,[1],0.994
same,normalized growth,[2],0.991
same,normalized growth,[3],0.992
same,normalized growth,[4],1.02
same,normalized growth,[5],1.05
same,normalized growth,[6],1
same,normalized growth,[7],0.99
same,normalized growth,[8],0.729
same,normalized growth,[9],1.01
same,normalized growth,[10],0.993
same,normalized growth,[11],0.989
same,normalized growth,[12],0.961
same,normalized growth,[13],0.897
same,normalized growth,[14],0.992
same,normalized growth,[15],0.949
same,normalized growth,[16],0.831
same,normalized growth,[17],1
same,normalized growth,[18],1.01
same,normalized growth,[19],1
same,normalized growth,[20],0.742
same,normalized growth,[21],0.952
same,normalized growth,[22],0.957
same,normalized growth,[23],0.985
same,normalized growth,[24],0.958
same,normalized growth,"locus YOL006C, strain TOP1, hits give low values",0.902
same,normalized growth,[25],1.02
same,normalized growth,[26],0.995
same,normalized growth,[27],0.899
Cc1ccc(Oc2ccc(C)cc2)cc1,normalized growth,[1],0.993
same,normalized growth,[2],0.999
same,normalized growth,[4],1.01
same,normalized growth,[5],0.999
same,normalized growth,[6],0.976
same,normalized growth,[7],1
same,normalized growth,[8],0.663 (active)
same,normalized growth,[9],1.03
same,normalized growth,[10],0.993
same,normalized growth,[11],0.992
same,normalized growth,[12],1.01
same,normalized growth,"locus YKL190W, strain CNB1, hits give low values",1
same,normalized growth,[13],0.897
same,normalized growth,[14],0.991
same,normalized growth,[15],0.864
same,normalized growth,[16],0.889
same,normalized growth,[17],1.06
same,normalized growth,[18],1
same,normalized growth,[19],0.969
same,normalized growth,"locus YNL128W, strain TEP1, hits give low values",0.995
same,normalized growth,[21],0.999
same,normalized growth,[22],0.96
same,normalized growth,[23],0.993
same,normalized growth,[24],0.962
same,normalized growth,[25],1.02
same,normalized growth,[26],0.936
same,normalized growth,[27],0.912
CC(C)(N=NC(C)(C)C(=N)N)C(=N)N,normalized growth,"locus YAL021C, strain ccr4, hits give low values",0.995
same,normalized growth,"locus YAL026C, strain drs2, hits give low values",1.05
same,normalized growth,"locus YAL030W, strain snc1, hits give low values",1.02
same,normalized growth,"locus YBL061C, strain skt5, hits give low values",1.02
same,normalized growth,"locus YBR009C, strain hhf1, hits give low values",1.07
same,normalized growth,"locus YBR023C, strain chs3, hits give low values",1.02
same,normalized growth,"locus YBR171W, strain sec66, hits give low values",1.03
same,normalized growth,"locus YBR231C, strain swc5, hits give low values",1.04
same,normalized growth,"locus YBR279W, strain paf1, hits give low values",1.03
same,normalized growth,"locus YCL011C, strain gbp2, hits give low values",1.03
same,normalized growth,"locus YCL016C, strain dcc1, hits give low values",1.03
same,normalized growth,[3],1.03
same,normalized growth,"locus YCL069W, strain vba3, hits give low values",1.02
same,normalized growth,"locus YCR088W, strain abp1, hits give low values",1.02
same,normalized growth,"locus YDL005C, strain med2, hits give low values",1.03
same,normalized growth,"locus YDL040C, strain nat1, hits give low values",1.02
same,normalized growth,"locus YDR001C, strain nth1, hits give low values",1.02
same,normalized growth,"locus YDR069C, strain doa4, hits give low values",1.03
same,normalized growth,"locus YDR137W, strain rgp1, hits give low values",0.998
same,normalized growth,"locus YDR159W, strain sac3, hits give low values",1.05
same,normalized growth,"locus YDR195W, strain ref2",1
same,normalized growth,"locus YDR297W, strain sur2, hits give low values",1.02
same,normalized growth,"locus YDR334W, strain swr1, hits give low values",1.03
same,normalized growth,"locus YDR335W, strain msn5, hits give low values",1.02
same,normalized growth,"locus YDR392W, strain spt3, hits give low values",0.98
same,normalized growth,"locus YEL003W, strain gim4, hits give low values",1.03
same,normalized growth,"locus YEL037C, strain rad23, hits give low values",1.02
same,normalized growth,"locus YEL061C, strain CIN8 (second series), hits give low values",1.02
same,normalized growth,"locus YER015W, strain faa2, hits give low values",1.03
same,normalized growth,"locus YER016W, strain bim1, hits give low values",1.04
same,normalized growth,"locus YER111C, strain swi4, hits give low values",1.03
same,normalized growth,"locus YER155C, strain BEM2 (second series), hits give low values",1.03
same,normalized growth,"locus YFR010W, strain ubp6, hits give low values",1.03
same,normalized growth,"locus YGL167C, strain pmr1, hits give low values",1.03
same,normalized growth,"locus YGL173C, strain kem1, hits give low values",1.05
same,normalized growth,"locus YGL227W, strain vid30, hits give low values",1.02
same,normalized growth,"locus YGL240W, strain doc1, hits give low values",1.04
same,normalized growth,"locus YGL253W, strain hxk2, hits give low values",1.01
same,normalized growth,"locus YHR013C, strain ard1, hits give low values",1.05
same,normalized growth,"locus YHR027C, strain rpn1, hits give low values",1.03
same,normalized growth,[8],0.971
same,normalized growth,"locus YHR079C, strain IRE1, hits give low values",0.971
same,normalized growth,"locus YHR142W, strain chs7, hits give low values",0.965
same,normalized growth,"locus YJL092W, strain hpr5, hits give low values",1.03
same,normalized growth,"locus YJL095W, strain BCK1 (second series), hits give low values",1.02
same,normalized growth,"locus YJL095W, strain BCK1, hits give low values",0.969
same,normalized growth,"locus YJL115W, strain asf1, hits give low values",1.02
same,normalized growth,"locus YJL129C, strain trk1, hits give low values",1.03
same,normalized growth,"locus YJL154C, strain vps35, hits give low values",1.02
same,normalized growth,"locus YJL164C, strain tpk1, hits give low values",1.02
same,normalized growth,"locus YJL166W, strain qcr8, hits give low values",1.01
same,normalized growth,[10],1.02
same,normalized growth,"locus YJR066W, strain TOR1, hits give low values",0.896
same,normalized growth,"locus YKL160W, strain elf1, hits give low values",0.99
same,normalized growth,"locus YKR026C, strain gcn3, hits give low values",1.02
same,normalized growth,"locus YKR091W, strain srl3, hits give low values",1.02
same,normalized growth,"locus YLL001W, strain dnm1, hits give low values",1.03
same,normalized growth,"locus YLL026W, hits give low values",1.02
same,normalized growth,"locus YLL041C, strain sdh2, hits give low values",1.02
same,normalized growth,"locus YLR027C, strain aat2, hits give low values",1.03
same,normalized growth,"locus YLR113W, strain HOG1, hits give low values",0.985
same,normalized growth,"locus YLR221C, strain rsa3, hits give low values",1.02
same,normalized growth,"locus YLR258W, strain gsy2, hits give low values",1.04
same,normalized growth,"locus YLR262C, strain YPT6 (second series), hits give low values",1.03
same,normalized growth,"locus YLR320W, strain mms22, hits give low values",1.07
same,normalized growth,"locus YLR342W, strain FKS1, hits give low values",1.03
same,normalized growth,"locus YLR357W, strain rsc2, hits give low values",1.06
same,normalized growth,"locus YLR370C, strain arc18, hits give low values",1.03
same,normalized growth,"locus YLR384C, strain iki3, hits give low values",1.02
same,normalized growth,"locus YML120C, strain ndi1, hits give low values",1.04
same,normalized growth,"locus YMR058W, strain fet3, hits give low values",1.03
same,normalized growth,"locus YMR125W, strain sto1, hits give low values",1.04
same,normalized growth,"locus YMR129W, hits give low values",1.01
same,normalized growth,"locus YMR205C, strain PFK2, hits give low values",1.08
same,normalized growth,"locus YMR231W, strain pep5, hits give low values",1.02
same,normalized growth,"locus YNL071W, strain lat1, hits give low values",1.02
same,normalized growth,"locus YNL183C, strain NPR1, hits give low values",0.906
same,normalized growth,"locus YNL209W, strain ssb2, hits give low values",1.03
same,normalized growth,"locus YNL248C, strain rpa49, hits give low values",0.99
same,normalized growth,"locus YNL322C, strain KRE1 (second series), hits give low values",1.01
same,normalized growth,"locus YNR049C, strain mso1, hits give low values",1.02
same,normalized growth,"locus YOR001W, strain rrp6, hits give low values",1.02
same,normalized growth,"locus YOR070C, strain gyp1, hits give low values",1.04
same,normalized growth,"locus YOR080W, strain dia2, hits give low values",1.03
same,normalized growth,"locus YOR083W, strain WHI5, hits give low values",0.988
same,normalized growth,"locus YOR106W, strain vam3, hits give low values",0.886
same,normalized growth,"locus YOR231W, strain MKK1, hits give low values",0.976
same,normalized growth,"locus YOR265W, strain rbl2, hits give low values",1.02
same,normalized growth,"locus YOR270C, strain vph1, hits give low values",1.02
same,normalized growth,"locus YOR290C, strain snf2, hits give low values",1
same,normalized growth,"locus YPL051W, strain arl3, hits give low values",1.01
same,normalized growth,"locus YPL078C, strain atp4, hits give low values",0.983
same,normalized growth,"locus YPL106C, strain sse1, hits give low values",1.05
same,normalized growth,"locus YPL240C, strain hsp82, hits give low values",1.01
same,normalized growth,"locus YPL256C, strain CLN2, hits give low values",0.979
C[C@H]1OC[C@@H](C[N+](C)(C)C)O1,normalized growth,"locus YAL040C, strain CLN3, hits give low values",1.01
same,normalized growth,"locus YCL061C, strain MRC1 (second series), hits give low values",1.01
same,normalized growth,[5],1
same,normalized growth,"locus YDR363W, strain ESC2, hits give low values",1.02
same,normalized growth,"locus YER002W, strain NOP16, hits give low values",1.04
same,normalized growth,[20],1
same,normalized growth,[21],1.02
same,normalized growth,"locus YNL175C, strain NOP13, hits give low values",1.02
same,normalized growth,"locus YNL197C, strain WHI3, hits give low values",1
same,normalized growth,"locus YNL224C, strain SQS1, hits give low values",1.02
same,normalized growth,[23],1.02
same,normalized growth,"locus YOR083W, strain WHI5 (second series), hits give low values",1.03
same,normalized growth,[25],1.05
